Source: article PMC7862700, “An all-to-all approach to the identification of sequence-specific readers for epigenetic DNA modifications on cytosine”

How the values were obtained:
Assay in all cases: DAPPL (digital affinity profiling via proximity ligation, sequencing); 10 mM Tris-HCl pH 7.5, 50 mM NaCl, 1 mM DTT, 4% glycerol, room temperature, 30 min; GST-TFs on glutathione beads, 16-mer random dsDNA library, 0.1% formaldehyde crosslink after washing; high values mean tight binding
FLI1 = target: T1, FLI1 (Homo sapiens, UniProt Q01543 1-452); settings: protein: recombinant; tags: N-terminal GST; dsDNA, one strand shown
T1 sequence: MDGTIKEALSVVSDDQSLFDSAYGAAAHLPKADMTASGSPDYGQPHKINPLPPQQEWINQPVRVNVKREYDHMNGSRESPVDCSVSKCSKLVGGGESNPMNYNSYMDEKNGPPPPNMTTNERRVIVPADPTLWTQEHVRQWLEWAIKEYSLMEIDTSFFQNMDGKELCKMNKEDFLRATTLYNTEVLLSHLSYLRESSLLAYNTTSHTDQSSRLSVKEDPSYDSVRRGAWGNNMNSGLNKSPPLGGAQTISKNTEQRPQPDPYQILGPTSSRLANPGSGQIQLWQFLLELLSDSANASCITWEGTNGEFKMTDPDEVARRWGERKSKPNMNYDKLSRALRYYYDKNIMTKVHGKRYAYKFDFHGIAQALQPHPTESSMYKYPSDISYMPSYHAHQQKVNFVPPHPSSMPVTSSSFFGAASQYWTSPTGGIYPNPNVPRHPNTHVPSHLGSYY
Method in brief: (§1)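 A tag-only sample was pooled with DNA-barcoded human transcription factors that had been expressed in yeast as GST fusions and captured on glutathione beads. The pools were incubated for 30 min at room temperature with 200 nmole of a random double-stranded 16-mer DNA library in Tris/NaCl/DTT/glycerol buffer, then washed, crosslinked with 0.1% formaldehyde, proximity-ligated (BsaI/T4 ligase, 1 h, 37 °C), PCR-amplified and sequenced on an Illumina NextSeq500. Binding signal is each hexamer's read frequency for a factor divided by its frequency for the tag-only sample.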

ELK1 = target: T2, ELK1 (Homo sapiens, UniProt P19419 1-428); settings: protein: recombinant; tags: N-terminal GST; dsDNA, one strand shown
T2 sequence: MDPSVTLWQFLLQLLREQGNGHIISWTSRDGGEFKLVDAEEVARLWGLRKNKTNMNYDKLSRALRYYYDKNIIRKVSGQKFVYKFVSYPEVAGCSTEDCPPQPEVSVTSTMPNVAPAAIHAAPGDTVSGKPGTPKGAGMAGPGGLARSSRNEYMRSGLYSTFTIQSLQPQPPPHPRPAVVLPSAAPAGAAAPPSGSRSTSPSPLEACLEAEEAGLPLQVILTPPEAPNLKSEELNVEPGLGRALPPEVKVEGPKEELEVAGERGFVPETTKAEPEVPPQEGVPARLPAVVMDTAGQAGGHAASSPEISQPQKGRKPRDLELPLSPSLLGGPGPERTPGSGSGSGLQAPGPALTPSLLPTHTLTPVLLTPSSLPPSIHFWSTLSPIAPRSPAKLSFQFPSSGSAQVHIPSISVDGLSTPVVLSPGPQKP
Method in brief: as §1

GABPA = target: T3, GABPA (Homo sapiens, UniProt Q06546 1-454); settings: protein: recombinant; tags: N-terminal GST; dsDNA, one strand shown
T3 sequence: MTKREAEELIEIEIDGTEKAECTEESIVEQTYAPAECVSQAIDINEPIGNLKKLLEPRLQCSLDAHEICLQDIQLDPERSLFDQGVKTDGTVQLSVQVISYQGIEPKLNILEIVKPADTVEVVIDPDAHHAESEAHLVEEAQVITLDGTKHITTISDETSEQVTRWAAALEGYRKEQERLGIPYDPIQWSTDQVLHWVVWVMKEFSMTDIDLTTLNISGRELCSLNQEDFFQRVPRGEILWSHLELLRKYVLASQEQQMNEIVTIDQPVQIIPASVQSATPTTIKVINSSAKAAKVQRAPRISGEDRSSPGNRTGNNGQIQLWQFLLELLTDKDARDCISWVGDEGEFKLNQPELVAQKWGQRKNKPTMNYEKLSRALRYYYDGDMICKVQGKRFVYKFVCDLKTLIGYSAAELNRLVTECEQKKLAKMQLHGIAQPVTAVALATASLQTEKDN
Method in brief: as §1

ERG = target: T4, ERG (Homo sapiens, UniProt P11308 1-479); settings: protein: recombinant; tags: N-terminal GST; dsDNA, one strand shown
T4 sequence: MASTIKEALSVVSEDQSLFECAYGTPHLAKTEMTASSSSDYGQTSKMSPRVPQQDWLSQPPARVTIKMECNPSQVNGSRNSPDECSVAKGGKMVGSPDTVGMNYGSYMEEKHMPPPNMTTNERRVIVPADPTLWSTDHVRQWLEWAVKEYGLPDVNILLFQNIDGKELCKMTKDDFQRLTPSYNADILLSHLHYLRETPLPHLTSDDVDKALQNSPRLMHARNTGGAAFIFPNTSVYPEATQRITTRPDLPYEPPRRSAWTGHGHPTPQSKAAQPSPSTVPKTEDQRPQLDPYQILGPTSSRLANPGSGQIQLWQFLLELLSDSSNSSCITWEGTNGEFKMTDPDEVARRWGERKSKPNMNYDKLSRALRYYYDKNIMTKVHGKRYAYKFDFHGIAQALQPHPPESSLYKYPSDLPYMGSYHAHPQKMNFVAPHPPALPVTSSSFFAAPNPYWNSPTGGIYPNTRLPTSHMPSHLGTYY
Method in brief: as §1

ELF1 = ELF1 (Homo sapiens, UniProt P32519 1-619); settings: protein: recombinant; tags: N-terminal GST; dsDNA, one strand shown
Method in brief: as §1

EHF = target: T5, EHF (Homo sapiens, UniProt Q9NZC4 1-300); settings: protein: recombinant; tags: N-terminal GST; dsDNA, one strand shown
T5 sequence: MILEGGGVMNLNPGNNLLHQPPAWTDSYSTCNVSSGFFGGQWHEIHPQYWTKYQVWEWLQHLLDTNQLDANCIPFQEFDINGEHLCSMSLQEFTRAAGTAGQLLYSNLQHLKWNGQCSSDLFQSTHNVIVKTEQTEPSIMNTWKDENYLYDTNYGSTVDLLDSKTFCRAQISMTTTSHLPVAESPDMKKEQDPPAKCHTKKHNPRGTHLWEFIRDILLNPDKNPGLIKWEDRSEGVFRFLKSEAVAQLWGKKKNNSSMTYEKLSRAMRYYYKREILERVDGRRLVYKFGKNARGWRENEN
Method in brief: as §1

SPI1 = SPI1 (Homo sapiens, UniProt P17947 1-270); settings: protein: recombinant; tags: N-terminal GST; dsDNA, one strand shown
Method in brief: as §1

SPIB = SPIB (Homo sapiens, UniProt Q01892 1-262); settings: protein: recombinant; tags: N-terminal GST; dsDNA, one strand shown
Method in brief: as §1

ELK3 = target: T6, ELK3 (Homo sapiens, UniProt P41970 1-407); settings: protein: recombinant; tags: N-terminal GST; dsDNA, one strand shown
T6 sequence: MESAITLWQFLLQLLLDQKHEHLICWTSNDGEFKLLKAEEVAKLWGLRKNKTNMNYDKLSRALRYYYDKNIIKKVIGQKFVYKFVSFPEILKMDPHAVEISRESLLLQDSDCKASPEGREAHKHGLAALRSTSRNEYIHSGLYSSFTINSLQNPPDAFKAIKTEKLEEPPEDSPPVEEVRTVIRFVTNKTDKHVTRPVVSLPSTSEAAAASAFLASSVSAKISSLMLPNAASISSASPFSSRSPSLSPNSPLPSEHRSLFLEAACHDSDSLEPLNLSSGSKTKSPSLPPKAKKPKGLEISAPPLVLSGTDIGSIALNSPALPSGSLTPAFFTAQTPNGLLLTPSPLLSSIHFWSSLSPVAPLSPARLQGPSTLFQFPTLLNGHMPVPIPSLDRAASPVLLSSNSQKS
Method in brief: as §1

FEV = target: T7, FEV (Homo sapiens, UniProt Q99581 1-238); settings: protein: recombinant; tags: N-terminal GST; dsDNA, one strand shown
T7 sequence: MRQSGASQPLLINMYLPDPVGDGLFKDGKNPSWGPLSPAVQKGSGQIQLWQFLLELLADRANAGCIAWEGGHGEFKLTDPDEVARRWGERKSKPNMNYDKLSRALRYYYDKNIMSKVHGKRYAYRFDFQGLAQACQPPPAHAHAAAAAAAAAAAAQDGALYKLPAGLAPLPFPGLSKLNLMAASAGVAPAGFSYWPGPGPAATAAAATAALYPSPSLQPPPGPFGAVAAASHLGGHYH
Method in brief: as §1

ETV5 = ETV5 (Homo sapiens, UniProt P41161 1-510); settings: protein: recombinant; tags: N-terminal GST; dsDNA, one strand shown
Method in brief: as §1

HSF1 = HSF1 (Homo sapiens, UniProt Q00613 1-529); settings: protein: recombinant; tags: N-terminal GST; chain copies: 3; dsDNA, one strand shown
Method in brief: as §1

ELF4 = ELF4 (Homo sapiens, UniProt Q99607 1-663); settings: protein: recombinant; tags: N-terminal GST; dsDNA, one strand shown
Method in brief: as §1

ELK4 = target: T8, ELK4 (Homo sapiens, UniProt P28324-2 1-405); settings: protein: recombinant; tags: N-terminal GST; dsDNA, one strand shown
T8 sequence: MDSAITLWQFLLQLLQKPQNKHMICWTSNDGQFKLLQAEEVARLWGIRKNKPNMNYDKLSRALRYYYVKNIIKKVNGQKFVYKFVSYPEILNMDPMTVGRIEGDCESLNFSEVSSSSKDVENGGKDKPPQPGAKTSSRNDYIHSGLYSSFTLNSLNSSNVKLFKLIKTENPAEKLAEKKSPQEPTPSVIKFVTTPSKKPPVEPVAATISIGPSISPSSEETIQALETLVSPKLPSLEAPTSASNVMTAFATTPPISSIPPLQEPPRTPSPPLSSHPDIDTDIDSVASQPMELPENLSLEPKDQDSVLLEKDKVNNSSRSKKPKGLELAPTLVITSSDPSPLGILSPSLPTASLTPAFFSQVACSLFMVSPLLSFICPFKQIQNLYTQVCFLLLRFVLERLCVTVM
Method in brief: as §1

ETV2 = target: T9, ETV2 (Homo sapiens, UniProt O00321 1-342); settings: protein: recombinant; tags: N-terminal GST; dsDNA, one strand shown
T9 sequence: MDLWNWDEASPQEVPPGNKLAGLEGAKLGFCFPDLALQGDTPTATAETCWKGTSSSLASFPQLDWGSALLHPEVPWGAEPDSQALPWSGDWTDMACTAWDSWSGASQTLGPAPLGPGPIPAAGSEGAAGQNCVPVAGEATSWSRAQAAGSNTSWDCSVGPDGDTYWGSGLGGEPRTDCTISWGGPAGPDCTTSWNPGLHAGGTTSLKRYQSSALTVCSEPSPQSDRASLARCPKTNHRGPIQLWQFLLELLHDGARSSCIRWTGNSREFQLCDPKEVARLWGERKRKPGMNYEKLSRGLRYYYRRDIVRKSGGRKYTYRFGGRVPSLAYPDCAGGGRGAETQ
Method in brief: as §1

ELF3 = target: T10, ELF3 (Homo sapiens, UniProt P78545 1-371); settings: protein: recombinant; tags: N-terminal GST; dsDNA, one strand shown
T10 sequence: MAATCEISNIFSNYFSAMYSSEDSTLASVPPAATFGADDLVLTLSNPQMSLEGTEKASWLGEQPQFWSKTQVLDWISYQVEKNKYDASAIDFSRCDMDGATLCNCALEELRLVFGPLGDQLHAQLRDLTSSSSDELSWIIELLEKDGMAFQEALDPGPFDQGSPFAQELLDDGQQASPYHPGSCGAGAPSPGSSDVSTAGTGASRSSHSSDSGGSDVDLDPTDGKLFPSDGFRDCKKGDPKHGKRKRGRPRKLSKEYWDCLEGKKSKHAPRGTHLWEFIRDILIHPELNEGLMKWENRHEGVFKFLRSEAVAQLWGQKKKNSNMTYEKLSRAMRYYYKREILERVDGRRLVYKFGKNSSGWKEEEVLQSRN
Method in brief: as §1

CRX = CRX (Homo sapiens, UniProt O43186 1-299); settings: protein: recombinant; tags: N-terminal GST; dsDNA, one strand shown
Method in brief: as §1

ETV1 = ETV1 (Homo sapiens, UniProt P50549 1-477); settings: protein: recombinant; tags: N-terminal GST; dsDNA, one strand shown
Method in brief: as §1

Sequence of ETV5 (P41161 whole entry): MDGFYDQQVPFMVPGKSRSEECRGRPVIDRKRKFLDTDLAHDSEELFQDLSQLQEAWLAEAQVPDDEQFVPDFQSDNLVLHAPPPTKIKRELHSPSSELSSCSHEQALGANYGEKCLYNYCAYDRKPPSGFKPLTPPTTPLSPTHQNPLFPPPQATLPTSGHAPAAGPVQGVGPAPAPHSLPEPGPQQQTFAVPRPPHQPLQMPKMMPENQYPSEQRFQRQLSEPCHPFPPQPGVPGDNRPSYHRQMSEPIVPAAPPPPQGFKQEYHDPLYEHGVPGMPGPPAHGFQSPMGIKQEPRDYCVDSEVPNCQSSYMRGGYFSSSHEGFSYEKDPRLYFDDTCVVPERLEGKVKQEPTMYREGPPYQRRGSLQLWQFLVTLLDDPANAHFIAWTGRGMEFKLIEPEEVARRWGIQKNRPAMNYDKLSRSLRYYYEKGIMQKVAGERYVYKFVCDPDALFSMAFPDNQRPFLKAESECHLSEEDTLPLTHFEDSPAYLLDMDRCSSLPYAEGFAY
Sequence of ETV1 (P50549 whole entry): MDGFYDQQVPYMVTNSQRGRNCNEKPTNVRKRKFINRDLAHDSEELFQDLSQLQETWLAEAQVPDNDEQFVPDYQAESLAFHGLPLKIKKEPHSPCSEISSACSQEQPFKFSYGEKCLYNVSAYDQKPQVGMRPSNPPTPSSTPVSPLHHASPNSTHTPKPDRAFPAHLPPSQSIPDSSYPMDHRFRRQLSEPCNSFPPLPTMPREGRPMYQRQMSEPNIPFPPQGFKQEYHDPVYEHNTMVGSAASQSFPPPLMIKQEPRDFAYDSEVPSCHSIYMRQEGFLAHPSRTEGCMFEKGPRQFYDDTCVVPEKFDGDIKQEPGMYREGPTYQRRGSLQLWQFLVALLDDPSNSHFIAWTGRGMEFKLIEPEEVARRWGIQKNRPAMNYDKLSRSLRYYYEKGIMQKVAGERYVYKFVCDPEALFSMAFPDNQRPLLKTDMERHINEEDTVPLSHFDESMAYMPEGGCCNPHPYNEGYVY
Sequence of HSF1 (Q00613 whole entry): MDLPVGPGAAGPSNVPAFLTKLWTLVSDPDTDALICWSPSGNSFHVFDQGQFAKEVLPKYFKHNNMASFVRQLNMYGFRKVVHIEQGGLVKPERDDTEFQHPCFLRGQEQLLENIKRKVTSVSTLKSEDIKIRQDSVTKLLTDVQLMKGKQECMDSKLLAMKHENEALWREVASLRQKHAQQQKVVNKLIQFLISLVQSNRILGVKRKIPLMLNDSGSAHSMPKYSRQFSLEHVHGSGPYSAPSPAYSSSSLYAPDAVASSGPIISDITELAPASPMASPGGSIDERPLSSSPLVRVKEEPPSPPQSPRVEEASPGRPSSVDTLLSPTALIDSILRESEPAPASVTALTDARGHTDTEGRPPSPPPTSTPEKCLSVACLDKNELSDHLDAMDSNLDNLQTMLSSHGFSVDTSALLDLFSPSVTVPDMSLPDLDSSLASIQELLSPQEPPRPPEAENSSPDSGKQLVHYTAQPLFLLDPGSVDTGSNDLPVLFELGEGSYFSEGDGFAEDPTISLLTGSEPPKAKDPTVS
Sequence of ELF1 (P32519 whole entry): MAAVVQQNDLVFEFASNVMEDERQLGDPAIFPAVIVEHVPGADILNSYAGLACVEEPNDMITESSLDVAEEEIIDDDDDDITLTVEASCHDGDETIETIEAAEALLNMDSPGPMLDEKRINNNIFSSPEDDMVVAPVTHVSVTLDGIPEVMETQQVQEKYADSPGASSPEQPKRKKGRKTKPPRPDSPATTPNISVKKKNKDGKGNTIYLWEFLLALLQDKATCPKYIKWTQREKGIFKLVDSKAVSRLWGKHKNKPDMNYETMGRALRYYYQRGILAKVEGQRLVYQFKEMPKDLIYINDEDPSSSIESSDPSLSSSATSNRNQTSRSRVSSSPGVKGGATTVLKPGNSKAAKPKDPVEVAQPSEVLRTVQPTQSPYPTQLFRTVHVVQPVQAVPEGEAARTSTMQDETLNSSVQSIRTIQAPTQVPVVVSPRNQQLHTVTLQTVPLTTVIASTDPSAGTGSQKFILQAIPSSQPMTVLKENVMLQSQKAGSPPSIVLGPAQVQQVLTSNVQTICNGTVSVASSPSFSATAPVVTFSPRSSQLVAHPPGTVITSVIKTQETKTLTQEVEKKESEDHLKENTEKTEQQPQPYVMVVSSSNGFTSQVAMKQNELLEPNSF
Sequence of SPIB (Q01892 whole entry): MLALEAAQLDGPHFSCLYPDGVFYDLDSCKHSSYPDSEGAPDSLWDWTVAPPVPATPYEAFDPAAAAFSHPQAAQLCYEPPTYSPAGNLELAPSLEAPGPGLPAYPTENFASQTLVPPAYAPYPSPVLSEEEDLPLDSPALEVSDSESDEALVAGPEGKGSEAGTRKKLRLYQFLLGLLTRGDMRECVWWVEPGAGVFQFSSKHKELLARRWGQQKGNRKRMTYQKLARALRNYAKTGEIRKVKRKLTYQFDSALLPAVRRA
Sequence of CRX (O43186 whole entry): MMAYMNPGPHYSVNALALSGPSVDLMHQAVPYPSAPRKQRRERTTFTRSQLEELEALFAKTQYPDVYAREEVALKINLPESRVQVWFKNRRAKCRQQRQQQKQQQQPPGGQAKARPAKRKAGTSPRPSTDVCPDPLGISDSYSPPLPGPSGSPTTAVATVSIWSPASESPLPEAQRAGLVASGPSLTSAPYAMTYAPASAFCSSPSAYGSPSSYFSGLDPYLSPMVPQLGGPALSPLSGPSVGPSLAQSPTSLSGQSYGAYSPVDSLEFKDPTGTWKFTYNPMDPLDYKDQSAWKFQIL
Sequence of ELF4 (Q99607 whole entry): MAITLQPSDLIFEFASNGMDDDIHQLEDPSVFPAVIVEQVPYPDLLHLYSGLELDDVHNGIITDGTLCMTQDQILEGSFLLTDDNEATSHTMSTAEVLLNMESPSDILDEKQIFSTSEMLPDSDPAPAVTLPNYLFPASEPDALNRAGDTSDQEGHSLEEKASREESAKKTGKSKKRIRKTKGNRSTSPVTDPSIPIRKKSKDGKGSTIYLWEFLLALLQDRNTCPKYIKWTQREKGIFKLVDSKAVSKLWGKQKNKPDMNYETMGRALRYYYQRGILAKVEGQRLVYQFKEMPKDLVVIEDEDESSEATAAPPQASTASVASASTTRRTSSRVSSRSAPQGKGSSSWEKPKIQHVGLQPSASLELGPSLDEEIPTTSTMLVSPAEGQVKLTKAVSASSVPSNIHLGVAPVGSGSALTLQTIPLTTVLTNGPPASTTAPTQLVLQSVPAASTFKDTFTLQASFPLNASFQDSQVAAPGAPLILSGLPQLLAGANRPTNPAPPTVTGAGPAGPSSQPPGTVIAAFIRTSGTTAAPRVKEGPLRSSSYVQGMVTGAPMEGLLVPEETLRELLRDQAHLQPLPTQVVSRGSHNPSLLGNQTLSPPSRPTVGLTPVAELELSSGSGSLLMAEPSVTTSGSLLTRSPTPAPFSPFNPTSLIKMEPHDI

AAATAG
binding signal (FLI1): 1.18 fold enrichment (6-mer frequency, TF over GST control)
binding signal (ELK1): 1.1 fold enrichment (6-mer frequency, TF over GST control)
binding signal (GABPA): 1.12 fold enrichment (6-mer frequency, TF over GST control)
binding signal (ERG): 1.22 fold enrichment (6-mer frequency, TF over GST control)
binding signal (ELF1): 1.08 fold enrichment (6-mer frequency, TF over GST control)
binding signal (EHF): 1.19 fold enrichment (6-mer frequency, TF over GST control)
binding signal (SPI1): 1.22 fold enrichment (6-mer frequency, TF over GST control)
binding signal (SPIB): 1.15 fold enrichment (6-mer frequency, TF over GST control)
binding signal (ELK3): 1.08 fold enrichment (6-mer frequency, TF over GST control)
binding signal (FEV): 1.16 fold enrichment (6-mer frequency, TF over GST control)
binding signal (ETV5): 1.2 fold enrichment (6-mer frequency, TF over GST control)
binding signal (HSF1): 1.09 fold enrichment (6-mer frequency, TF over GST control)
binding signal (ELF4): 1.02 fold enrichment (6-mer frequency, TF over GST control)
binding signal (ELK4): 1.15 fold enrichment (6-mer frequency, TF over GST control)
binding signal (ETV2): 1.06 fold enrichment (6-mer frequency, TF over GST control)
binding signal (ELF3): 1.17 fold enrichment (6-mer frequency, TF over GST control)
binding signal (CRX): 1.11 fold enrichment (6-mer frequency, TF over GST control)
binding signal (ETV1): 1.11 fold enrichment (6-mer frequency, TF over GST control)
